# Laboratory results: the OligoGym collection
# Biological target: MYL4
# Experiment: pooled miR-30 sensor sort-seq; sequence = guide strand
# Conditions: shRNA
# Note: reference of the scale not given here.
row,Sequence,sensor-assay potency score (higher = more potent)
1,TTGAACTCTTCAATCTGGTCGG,0.391
2,TCTTGACATTCATCTCTTCAGG,-0.927
3,TCGGCAGTGAAGTCTATCTTTA,-1.13

# Biological target: MYNN
# Experiment: as above
# Conditions: shRNA
row,Sequence,sensor-assay potency score (higher = more potent)
1,TTTGAGATGACTTTTTCGCTAA,-0.185
2,TGCTTCTGTAGATCGCACCAAA,-1.32
3,TTTGAGATAGTCAGCAGCCTGA,-0.243
4,TTTTTCTTCACCATGATGCATG,-0.931
5,TAAATTTTTAATATCTGTGTAA,-0.492
6,TTGACCTCAACAATGTATCTGA,0.54
7,TAACAGTGTGCACAATATCTTG,-1.2
8,TTATGTATTCTCATGTGCCTTC,0.676
9,TTATTTGTGCAACTTGTTCTAC,0.0284
10,TTGAGATTGCTAGAAGTCGCAA,-0.134
11,TTTCTGAAATCCATCAGCCTTC,-0.541
12,TCGATTATTATAATCTCGCAGA,-0.633

# Biological target: MYO1A
# Experiment: as above
# Conditions: shRNA
row,Sequence,sensor-assay potency score (higher = more potent)
1,TTCTCCTTGAACCTCACTGAGA,-1.61
2,TAAATCTTCTGTATGAGTGTGG,0.504
3,TAGTCCACCTTTGTCCACGGTA,-0.661
4,TTGATTCGATTCACTATCCAGT,-0.284
5,TTTTTGTAGCGTAGCTTGCTGT,-0.784
6,TAAGACATCACCAGCTTGCTGG,-0.216
7,TTCCTCTTGCTCTTCTTTCAGG,-0.825
8,TTGTCTAAGACGTTTGTGGATG,-0.839
9,TTGTCGAATCTCCTCCTCCGAG,-0.993
10,TTGAGCTGCTTCACTAATCGGG,0.105
11,TAGCACTTGTCGAATCTCCTCC,0.419

# Biological target: MYO1D
# Experiment: as above
# Conditions: shRNA
row,Sequence,sensor-assay potency score (higher = more potent)
1,TTGTTCTGAACCTCCTTGGAGT,-0.407
2,TTCAAGAAACATTTCATCGGTG,0.501
3,TAGTAGAGAGCAATTCTGCTAT,0.00249
4,TTGAGCACAGGATTTGAACTGT,0.338
5,TATAGTTGTAGGATGAAAGGGA,0.615
6,TTAGTTTCTTGACAGCCTCTTT,-0.583
7,TTTCTCAACCATATCTGTCTTA,0.187
8,TTGTTCTTGCTTCAGAACCAGC,-1.43
9,TAGATGTTCAACAACTTGTAAG,-1.57
10,TTCAAAACTGTTGTTGTCGAAG,-0.485
11,TTAAGTAAGATGATCCTTGGAG,0.286

# Biological target: MYO1F
# Experiment: as above
# Conditions: shRNA
row,Sequence,sensor-assay potency score (higher = more potent)
1,TTCCGGTACATGTTGTCCGTGA,0.0719
2,TTCTTGACAAAGACCTTGGTGC,0.169
3,TTCTGGAAGATCTCGAAGCCGT,-0.863
